# Laboratory results published in PubChem BioAssay AID1458 (National Center for Advancing Translational Sciences (NCATS), 2008).
# Hit rate of the full screen: of about 210,000 compounds, about 5,900 (2.8%) were called active. About 5% were inconclusive and are not listed. The list comes from a sample in which actives are over-represented; it also holds similar structures and randomly drawn compounds. A number with no mark means an inactive call. Calls follow the shape of the dose curve; as a rule, active = well fitted activation curve with a large enough effect; inconclusive = small, poorly fitted or top-dose-only effect; inactive = no such curve, though single readings can be large or run the other way.
# Test: qHTS Assay for Enhancers of SMN2 Splice Variant Expression; also: nearly all actives have a fitted effect of over 55% in size; as to activity change, positive = activation: % of control where 0% means no effect
# Settings: HEK293 SMN2-luciferase splicing reporter, luminescence, 30-36 h; series mostly up to 46.1 µM; activity change, positive = activation: at the top concentration
# From the text: NIH Chemical Genomics Center [NCGC] NIH Molecular Libraries Probe Production centers Network [MLPCN] MLPCN Grant: R03 MH084179-01 Assay Submitter (PI): Elliot Androphy NCGC Assay Overview: Spinal muscular atrophy (SMA) is caused by insufficient levels of the survival motor neuron protein SMN. The SMN locus on chromosome 5q13 contains two inverted copies of SMN called SMN1 and SMN2 which are 99% identical at the amino acid level. SMN1 is a fully functional protein and SMN2 skips exon 7 90% of the time. Skipping of exon 7 produces non-functional protein product. 10% of the SMN2 protein includes exon 7 and is fully functional. In the SMA disease state, mutations in the SMN1 locus are the cause of the disease state. Because only 10% of SMN2 is of the fully functional form, it is not sufficient to overcome the deficiency produced by the loss of the SMN1 product. A therapy that either increase the amount of SMN2 product made or to increase the inclusion of exon 7 has been proposed for the treatment of SMA. We have designed an assay to identify small molecules that can increase the amount of functional SMN2 product by appending a luciferase reporter gene after the native SMN2 gene, such that inclusion of exon 7 in the expressed product places the luciferase sequence in frame, thus generating functional luciferase enzyme.
# NCGC Assay Protocol Summary: This screen utilizes a luciferase reporter gene assay, combining the promoter and splicing based cassettes in tandem with the major portion of the native SMN2 cDNA, and then transfected into HEK293 cells. Compounds that increase luciferase signal presumably enhance expression of the functional SMN2 splice variant. Passaging media contained DMEM w/ glutamax (+phenol red) 10% FCS, 1x pen/strep, 200 ug/ml hygro, 1x sodium pyruvate. Assay media contained DMEM w/ glutamax (-phenol red) 10% FCS, 1x pen strep, 1x pyruvate Sequence, Parameter, Value, Description (1) Cells, […], 2000 cells/well, 1536 TC treated White solid bottom plate (2) Time, 10-12 hours, 37C 5% CO2 (3) Compound, 23 nl, MLSMR Library (4) Control Compound, 23 nL, Sodium butyrate st 4.5mM (final) conc (5) Time, 30-36 hours, 37C 5% CO2 (6) Reagent, 3 ul, One Glo (TM) from Promega (7) Time, 5-15 minutes, Room temp (8) Detector, Viewlux: luminescent read, 60 second integration, high speed 2x binning Keywords: Spinal muscular atrophy, SMA, SMN2, high throughput screening, MLSMR, MLPCN, NIH Roadmap, qHTS and NCGC
# Potency is read from the fitted curve at half-maximal effect.
SMILES,"activity change, positive = activation [%]",Potency
COc1ccc(Cl)cc1NC(=O)Cn1c(=O)c2ccccc2n2nncc12,-15.1,
O=C(/C=C/c1cnc2ccccc2n1)NC1CCCCCC1,,11.2 µM (active)
Cc1cc(NC(=O)CC(C)C)cc(-c2nc3ncccc3o2)c1O,-7.35,
Cc1ccc(Nc2nnc(SCC(=O)c3cc4ccccc4o3)s2)cc1C,,12.6 µM (active)
N#Cc1cccc(NC(=O)COC(=O)c2ccccc2C(=O)c2ccc(Cl)c([N+](=O)[O-])c2)c1,-115,
COc1cccc2sc(Nc3nc(C)c(C(C)=O)s3)nc12,,7.94 µM (active)
CCOc1ccccc1NC(=O)c1ccc2c(c1)CCN2S(=O)(=O)c1ccc(C)cc1,3.85,
Cc1ccc(F)cc1NC(=O)CCSc1nc(-c2ccco2)cc(C(F)(F)F)n1,-8.06,
C=CC(C1=CC(=O)C=CC1=O)c1ccc(O)cc1 (stereo not given),3.3,
CCc1nc2c(cnn2-c2ccc(C)cc2)c(=O)n1-c1ccc(C)cc1,-22.3,
CCCCCCn1nnc2sc(-c3ccccc3)cc2c1=O,-11.4,
COc1ccccc1CNC(=O)c1ccc(SC)cc1OC,2.66,
Cc1ccc(C(=O)COc2cccc(NC(=O)c3ccco3)c2)cc1,-40.6,
CCOC(=O)c1c(C)[nH]c2c1-c1ccccc1C(=O)C2=O,-106,
CCOc1ccc(OCc2cccc(C(=O)N(CC)CC)c2)cc1,,5.01 µM (active)
Cc1ccccc1C(=O)NCc1nc(-c2ccc(Cl)cc2)no1,-15.9,
CCC(C)(C)NC(=O)C(c1cccn1C)N(Cc1ccc(C)cc1)C(=O)Cn1nnc2ccccc21 (stereo not given),,15.8 µM (active)
COc1cc(C(=O)N2CCN(C(=O)COc3cccc(C)c3)CC2)cc(OC)c1OC,21.2,
CCOc1ccc(NC(=O)CC2C(=O)N(c3cccc(OC)c3)C(=O)N2C2CCCCC2)cc1 (stereo not given),-1.25,
COc1ccc(NC(=O)c2sc(N)nc2-c2ccccc2)cc1,11.7,
Cc1cc(C)nc(N/N=C/c2c(C)oc3ccccc23)n1,-2.55,
C/C(=N\NC(=O)c1ccccc1C)c1ccc(N2CCOCC2)cc1,16.8,

SMILES,"activity change, positive = activation [%]",Potency
CCOc1ccc2nc(SC(CC)C(=O)Nc3cc(C)on3)sc2c1 (stereo not given),18.4,
N#Cc1ccccc1NC(=O)c1cccc(COc2ccc(Cl)cc2Cl)c1,,0.794 µM (active)
COc1ccc(-c2cn3cccnc3n2)cc1,,12.6 µM (active)
COc1c2c(cc3occ(-c4ccc5c(c4)OCO5)c(=O)c13)OC(C)(C)C=C2,,6.31 µM (active)
Cc1ccc(C)c(CN2C(=O)c3ccccc3S(=O)c3ccc(C(=O)N4CCOCC4)cc32)c1 (stereo not given),-1.41,
Cc1cc(C)c(NC(=O)CCc2c(C)nc3c(c(C)nn3C(C)(C)C)c2C)c(C)c1,1.34,
COc1cccc2sc(N(CCCN(C)C)C(=O)C(c3ccccc3)c3ccccc3)nc12,-9.4,
Cc1cccc(C(=O)O)c1,-1.62,
COc1ccccc1N=Cc1c(O)c2ccccc2oc1=O,-19.6,
CCOC(=O)c1ccccc1NC(=O)CCc1c(C)nc2c(c1C)c(=O)n(C)c(=O)n2C,3.25,
Cc1ccc(C(=O)NCCNC(=O)c2ccccc2)cc1,6.08,
Cc1ccc(-n2c(C)cc(C(=O)CSc3nnc4ccccn34)c2C)cc1,,2.24 µM (active)
COc1ccccc1CNC(=O)c1ccc(NC(=O)N2CC(C)Sc3ccccc32)cc1 (stereo not given),-0.38,
COc1ccccc1NC(=O)C1=C(C)NC(=O)NC1c1ccc(C)s1 (stereo not given),1.35,
Cc1cc(C)c(C#N)c(SCC(=O)Nc2ccccc2)n1,,12.6 µM (active)
Cc1cc(N/C=C\C(=O)c2ccc(Cl)c(Cl)c2)no1,10.9,
O=C(CCCCn1c(=O)c2ccccc2n(CC(=O)Nc2cccc(C(F)(F)F)c2)c1=O)NCc1ccc2c(c1)OCO2,1.27,
CCOc1cccc(NC(=O)CSc2ncc(-c3ccc(Cl)cc3)[nH]2)c1,-10.3,
COc1ccc2nc(/N=C(\N)NC(=O)Nc3ccccc3)nc(C)c2c1,-13.2,
CCCC(=O)Nc1cccc(-c2cn3ccsc3n2)c1,5.02,
O=C(Nc1cccc2cccnc12)c1cccc2c(Br)cccc12,2.49,
O=C(NCc1ccc2c(c1)OCO2)c1ccc(Cl)s1,5.84,

SMILES,"activity change, positive = activation [%]",Potency
Cc1ccc(-c2nc3cccc(C)n3c2Nc2ccc3c(c2)OCCO3)cc1,15.9,
COc1cccc(/C=C/C(=O)Nc2ccc3c(c2)OCCO3)c1,,11.2 µM (active)
c1ccc(-n2ncc3c(N4CCCC4)ncnc32)cc1,22.3,
Cc1ccc(SCCC(=O)Nc2cc(C)on2)cc1,-16.2,
COc1ccc(-n2nc(C(=O)NCCc3ccc(Cl)cc3)c3c4ccccc4n(C)c3c2=O)cc1Cl,-6.22,
COCCNC(=O)CSc1nc(-c2ccccc2)[nH]c1-c1ccc(C)cc1,-1.93,
O=C(Nc1ccc(Cl)cn1)Nc1cccs1,13.8,
CCc1ccc(CNC(=O)c2cc3cc4ccc(OC)cc4nc3o2)cc1,-28.9,
CCOC(=O)c1ccc(-c2ccc(/C=C(\C#N)C(=O)Nc3ccc(OCC)cc3)o2)cc1,-11.3,
Cc1c(O)cc(O)c2c(=O)c(-c3ccc(O)cc3)coc12,-11.6,
COc1ccc(NC(=O)C(=O)NCc2ccco2)cc1,0.617,
CCN(CC)C(=O)c1sc2nc(-c3ccccc3)ccc2c1N,,7.94 µM (active)
Cc1cc(C)nc(Nc2cc([N+](=O)[O-])ccc2C)n1,-11.5,
O=P(O)(O)C(O)c1ccc2ccccc2c1 (stereo not given),-1.73,
COc1ccc(N(C)C(=O)C2CCN(S(=O)(=O)c3cc(Br)cc4c3N(C(C)=O)CC4)CC2)cc1,11.2,
O=C(/C=C/c1ccco1)Nc1ccc(Oc2ccccc2)cc1,14.3,
c1ccc2[nH]c(-c3nc4ccccc4[nH]3)nc2c1,,7.94 µM (active)
Cc1nc(NC(=O)C23CCC(C)(C(=O)O2)C3(C)C)sc1C (stereo not given),-0.0451,
COc1ccc(-c2nc3c(c(SCC(=O)Nc4ccc(C(=O)O)cc4)n2)Cc2ccccc2O3)cc1,26.4,
COc1ccccc1CNC(=O)CCn1c(=O)c2ccccc2n(CC(=O)Nc2cccc(Cl)c2)c1=O,1.83,
O=C(NCc1ccccn1)Nc1ccc(F)cc1,9.31,
